Laboratory results taken from the supplement of paper PMC12067093, “Discovery and optimisation of a covalent ligand for TRIM25 and its application to targeted protein ubiquitination” (Chemical Science, 2025).
About 21,000 targets were measured; listed, in parts, are those with the largest changes and a random draw of the rest.

Compound: Cc1cc(ccc1-c1ccccc1)C(=O)N1CCCN(CC1)C(=O)CCl [compound 10]
Test: probe-labelled cysteine peptide fold change vs DMSO (competition) (log2 fold change); higher = less target engagement (more negative = stronger competition)
Conditions: THP-1, incubation time: 4 h
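Further: competitive profiling in live THP-1 cells: cysteine peptides tagged with an iodoacetamide desthiobiotin (IA-DTB) probe, intensity after compound treatment relative to DMSO-treated cells.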

Target: TRMT2A_Q8IZ69_270_GGTCAVAAPFDTVHIPEATK (UniProt Q8IZ69)
- probe-labelled cysteine peptide fold change (10 µM): -0.0935
- probe-labelled cysteine peptide fold change (50 µM): -0.357

Target: TRIP6_Q15654_339+342_CATCSQPILDR (UniProt Q15654)
- probe-labelled cysteine peptide fold change (10 µM): 0.045
- probe-labelled cysteine peptide fold change (50 µM): -0.28

Target: TRIM25_Q14258_506_FTYCSQVLGLHCYK (UniProt Q14258)
- probe-labelled cysteine peptide fold change (10 µM): -1.09
- probe-labelled cysteine peptide fold change (50 µM): -4.87

Target: TRIM25_Q14258_119_TCLVCMASFCQEHLQPHFDSPAFQDHPLQPPVR (UniProt Q14258)
- probe-labelled cysteine peptide fold change (10 µM): 0.371
- probe-labelled cysteine peptide fold change (50 µM): 0.313

Target: UVRAG_Q9P2Y5_186_TILLQVDQNCVR (UniProt Q9P2Y5)
- probe-labelled cysteine peptide fold change (10 µM): -0.089
- probe-labelled cysteine peptide fold change (50 µM): -0.0238

Target: UBR7_Q8N806_137_YNDNFFGLYCICK (UniProt Q8N806)
- probe-labelled cysteine peptide fold change (10 µM): 0.0481
- probe-labelled cysteine peptide fold change (50 µM): -0.0777

Target: UGGT1_Q9NYU2_880_MDFILSHAVYCR (UniProt Q9NYU2)
- probe-labelled cysteine peptide fold change (10 µM): 0.117
- probe-labelled cysteine peptide fold change (50 µM): 0.39

Target: TSPAN2_O60636_164_ESSEQVQPTCPK (UniProt O60636)
UniProt O60636, sequence (O60636 whole entry): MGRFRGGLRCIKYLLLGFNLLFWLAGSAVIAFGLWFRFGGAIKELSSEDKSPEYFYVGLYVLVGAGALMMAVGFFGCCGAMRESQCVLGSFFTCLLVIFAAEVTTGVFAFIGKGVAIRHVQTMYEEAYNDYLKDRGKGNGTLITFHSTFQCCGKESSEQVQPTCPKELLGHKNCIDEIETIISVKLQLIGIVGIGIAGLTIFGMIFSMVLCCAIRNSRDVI
- probe-labelled cysteine peptide fold change (10 µM): -0.411
- probe-labelled cysteine peptide fold change (50 µM): -0.422

Target: TRIM59_Q8IWR1_10+13_MHNFEEELTCPICYSIFEDPR<|>IFT80_Q9P2H3-3_10+13_MHNFEEELTCPICYSIFEDPR (UniProt Q9P2H3+Q8IWR1)
- probe-labelled cysteine peptide fold change (10 µM): -0.194
- probe-labelled cysteine peptide fold change (50 µM): -1.63

Target: TRAPPC11_Q7Z392_615_ADCPHPIR (UniProt Q7Z392)
UniProt Q7Z392, sequence (Q7Z392 whole entry, looked up): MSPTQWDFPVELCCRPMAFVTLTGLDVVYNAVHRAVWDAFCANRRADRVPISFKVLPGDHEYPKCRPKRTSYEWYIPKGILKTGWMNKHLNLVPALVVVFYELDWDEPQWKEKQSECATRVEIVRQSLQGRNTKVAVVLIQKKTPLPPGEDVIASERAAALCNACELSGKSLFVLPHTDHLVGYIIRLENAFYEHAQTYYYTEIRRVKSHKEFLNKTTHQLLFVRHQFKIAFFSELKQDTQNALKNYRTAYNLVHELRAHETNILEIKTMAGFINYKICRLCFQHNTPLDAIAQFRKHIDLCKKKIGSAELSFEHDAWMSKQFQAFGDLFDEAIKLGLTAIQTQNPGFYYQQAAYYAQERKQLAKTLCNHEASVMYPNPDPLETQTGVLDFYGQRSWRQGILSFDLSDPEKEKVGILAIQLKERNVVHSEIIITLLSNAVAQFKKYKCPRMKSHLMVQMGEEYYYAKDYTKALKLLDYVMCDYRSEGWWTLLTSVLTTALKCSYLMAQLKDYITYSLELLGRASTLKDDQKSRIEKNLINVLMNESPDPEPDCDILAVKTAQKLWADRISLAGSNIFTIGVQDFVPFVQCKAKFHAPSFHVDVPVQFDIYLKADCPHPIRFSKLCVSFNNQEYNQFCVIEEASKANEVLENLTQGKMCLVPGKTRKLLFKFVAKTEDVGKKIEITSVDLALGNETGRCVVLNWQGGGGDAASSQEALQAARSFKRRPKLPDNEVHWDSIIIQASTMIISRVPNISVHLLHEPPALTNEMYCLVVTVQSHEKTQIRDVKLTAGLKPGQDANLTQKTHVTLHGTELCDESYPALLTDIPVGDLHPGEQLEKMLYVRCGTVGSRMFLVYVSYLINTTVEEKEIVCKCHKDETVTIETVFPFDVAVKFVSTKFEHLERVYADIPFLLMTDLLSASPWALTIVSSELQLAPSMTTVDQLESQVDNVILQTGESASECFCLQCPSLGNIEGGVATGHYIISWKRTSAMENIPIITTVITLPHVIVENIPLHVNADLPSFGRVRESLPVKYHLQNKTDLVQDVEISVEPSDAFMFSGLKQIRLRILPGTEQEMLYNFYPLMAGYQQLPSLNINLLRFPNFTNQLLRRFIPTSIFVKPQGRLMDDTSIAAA
- probe-labelled cysteine peptide fold change (10 µM): 0.126
- probe-labelled cysteine peptide fold change (50 µM): 0.142

Target: VPS33B_Q9H267_259_CGSVDFGPEVTSSDK (UniProt Q9H267)
UniProt Q9H267, sequence (Q9H267 whole entry, looked up): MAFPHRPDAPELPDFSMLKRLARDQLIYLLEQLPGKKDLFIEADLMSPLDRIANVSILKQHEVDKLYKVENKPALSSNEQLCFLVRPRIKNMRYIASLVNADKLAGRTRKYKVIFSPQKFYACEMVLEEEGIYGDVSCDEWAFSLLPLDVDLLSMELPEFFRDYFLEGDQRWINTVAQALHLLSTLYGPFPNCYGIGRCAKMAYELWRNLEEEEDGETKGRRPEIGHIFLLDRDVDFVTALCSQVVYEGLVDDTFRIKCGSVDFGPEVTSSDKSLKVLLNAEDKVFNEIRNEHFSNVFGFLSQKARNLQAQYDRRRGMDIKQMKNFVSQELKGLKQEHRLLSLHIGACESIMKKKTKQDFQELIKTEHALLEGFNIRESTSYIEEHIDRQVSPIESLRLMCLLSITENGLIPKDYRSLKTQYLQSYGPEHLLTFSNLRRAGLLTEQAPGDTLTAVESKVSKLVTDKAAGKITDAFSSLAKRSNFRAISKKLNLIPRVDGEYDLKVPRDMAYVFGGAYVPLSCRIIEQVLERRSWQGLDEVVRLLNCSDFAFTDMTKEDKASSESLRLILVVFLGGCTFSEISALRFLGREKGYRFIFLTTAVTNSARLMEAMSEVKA
- probe-labelled cysteine peptide fold change (10 µM): 0.169
- probe-labelled cysteine peptide fold change (50 µM): 0.293

Target: TXNDC5_Q8NBS9_353_FYAPWCGHCK (UniProt Q8NBS9)
- probe-labelled cysteine peptide fold change (10 µM): -0.372
- probe-labelled cysteine peptide fold change (50 µM): -1.61

Target: TRIM28_Q13263_717_VLLALFCHEPCR (UniProt Q13263)
UniProt Q13263, sequence (Q13263 whole entry, looked up): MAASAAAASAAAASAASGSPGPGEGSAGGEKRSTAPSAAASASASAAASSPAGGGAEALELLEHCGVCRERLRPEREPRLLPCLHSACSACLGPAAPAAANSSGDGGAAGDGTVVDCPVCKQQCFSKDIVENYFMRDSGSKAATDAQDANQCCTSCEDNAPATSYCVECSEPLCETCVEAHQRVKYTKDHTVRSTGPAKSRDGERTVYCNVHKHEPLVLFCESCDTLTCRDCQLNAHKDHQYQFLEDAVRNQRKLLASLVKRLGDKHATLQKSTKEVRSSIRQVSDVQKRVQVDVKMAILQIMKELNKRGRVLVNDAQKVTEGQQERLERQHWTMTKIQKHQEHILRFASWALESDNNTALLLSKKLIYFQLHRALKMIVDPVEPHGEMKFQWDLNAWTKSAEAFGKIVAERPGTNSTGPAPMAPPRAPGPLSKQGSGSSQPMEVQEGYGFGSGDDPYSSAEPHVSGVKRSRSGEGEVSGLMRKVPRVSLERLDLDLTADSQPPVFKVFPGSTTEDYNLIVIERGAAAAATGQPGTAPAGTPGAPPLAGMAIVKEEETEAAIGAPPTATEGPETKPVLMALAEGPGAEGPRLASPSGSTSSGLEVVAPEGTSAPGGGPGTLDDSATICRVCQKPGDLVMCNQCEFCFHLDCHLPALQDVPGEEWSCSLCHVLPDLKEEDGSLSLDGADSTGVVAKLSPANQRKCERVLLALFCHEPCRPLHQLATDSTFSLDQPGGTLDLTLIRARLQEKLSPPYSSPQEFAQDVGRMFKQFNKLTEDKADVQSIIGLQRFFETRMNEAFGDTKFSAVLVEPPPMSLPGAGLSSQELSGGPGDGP
- probe-labelled cysteine peptide fold change (10 µM): 0.00318
- probe-labelled cysteine peptide fold change (50 µM): 0.0176

Target: VPS26B_Q4G0F5_334_TPSQLSDNNCRQ (UniProt Q4G0F5)
- probe-labelled cysteine peptide fold change (10 µM): -0.205
- probe-labelled cysteine peptide fold change (50 µM): -0.321

Target: TXNRD2_Q9NNW7_523_SGLDPTVTGCUG (UniProt Q9NNW7)
UniProt Q9NNW7, sequence (Q9NNW7 whole entry, looked up): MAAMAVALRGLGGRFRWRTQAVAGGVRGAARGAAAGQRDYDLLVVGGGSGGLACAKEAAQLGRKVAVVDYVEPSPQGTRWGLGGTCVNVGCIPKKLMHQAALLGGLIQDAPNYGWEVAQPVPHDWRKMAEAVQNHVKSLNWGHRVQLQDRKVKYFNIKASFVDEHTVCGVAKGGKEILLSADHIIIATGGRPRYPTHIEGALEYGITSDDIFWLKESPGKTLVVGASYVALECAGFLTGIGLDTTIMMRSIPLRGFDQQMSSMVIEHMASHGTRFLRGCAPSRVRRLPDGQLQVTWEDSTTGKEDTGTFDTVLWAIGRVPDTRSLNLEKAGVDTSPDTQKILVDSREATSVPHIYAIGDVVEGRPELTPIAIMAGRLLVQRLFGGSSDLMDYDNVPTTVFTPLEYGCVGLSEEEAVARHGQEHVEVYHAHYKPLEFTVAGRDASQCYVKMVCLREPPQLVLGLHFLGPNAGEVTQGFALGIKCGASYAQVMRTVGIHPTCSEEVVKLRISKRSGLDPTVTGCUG
- probe-labelled cysteine peptide fold change (10 µM): -1.15
- probe-labelled cysteine peptide fold change (50 µM): -2.15

Target: UBR7_Q8N806_46_CSYSQGSVKR (UniProt Q8N806)
- probe-labelled cysteine peptide fold change (10 µM): -0.118
- probe-labelled cysteine peptide fold change (50 µM): -0.607

Target: VAPA_Q9P0L0_128_CVFEMPNENDK (UniProt Q9P0L0)
UniProt Q9P0L0, sequence (Q9P0L0 whole entry, looked up): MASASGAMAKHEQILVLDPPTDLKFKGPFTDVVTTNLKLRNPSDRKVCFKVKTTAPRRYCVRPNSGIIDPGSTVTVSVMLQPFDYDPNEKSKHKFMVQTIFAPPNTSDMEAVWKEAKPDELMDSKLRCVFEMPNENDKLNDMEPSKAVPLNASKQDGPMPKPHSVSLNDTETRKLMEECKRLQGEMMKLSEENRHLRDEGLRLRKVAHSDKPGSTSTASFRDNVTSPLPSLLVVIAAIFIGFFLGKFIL
- probe-labelled cysteine peptide fold change (10 µM): -0.217
- probe-labelled cysteine peptide fold change (50 µM): -0.121

Target: USP9Y_O00507_674_DGQLWLCAPQAK (UniProt O00507)
- probe-labelled cysteine peptide fold change (10 µM): -0.00329
- probe-labelled cysteine peptide fold change (50 µM): -0.161

Target: UBE2L6_O14933_86+98_IYHPNVDENGQICLPIISSENWKPCTK (UniProt O14933)
UniProt O14933, sequence (O14933 whole entry, looked up): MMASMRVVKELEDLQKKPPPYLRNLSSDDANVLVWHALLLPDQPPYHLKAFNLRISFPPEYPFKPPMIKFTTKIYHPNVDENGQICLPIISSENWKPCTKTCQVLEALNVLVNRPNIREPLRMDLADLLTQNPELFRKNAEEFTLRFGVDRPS
- probe-labelled cysteine peptide fold change (10 µM): -0.606
- probe-labelled cysteine peptide fold change (50 µM): -1.39

Target: UROS_P10746_119_IGLDTEGETCGNAEK (UniProt P10746)
- probe-labelled cysteine peptide fold change (10 µM): -0.0553
- probe-labelled cysteine peptide fold change (50 µM): -0.0029

Target: TTLL12_Q14166_126_ESGLQAAHPNSIFLIDHAWTCR (UniProt Q14166)
- probe-labelled cysteine peptide fold change (10 µM): 0.0995
- probe-labelled cysteine peptide fold change (50 µM): 0.0514

Target: TPRA1_Q86W33_296_CQVDETEEPDVHLPQPYAVAR (UniProt Q86W33)
UniProt Q86W33, sequence (Q86W33 whole entry, looked up): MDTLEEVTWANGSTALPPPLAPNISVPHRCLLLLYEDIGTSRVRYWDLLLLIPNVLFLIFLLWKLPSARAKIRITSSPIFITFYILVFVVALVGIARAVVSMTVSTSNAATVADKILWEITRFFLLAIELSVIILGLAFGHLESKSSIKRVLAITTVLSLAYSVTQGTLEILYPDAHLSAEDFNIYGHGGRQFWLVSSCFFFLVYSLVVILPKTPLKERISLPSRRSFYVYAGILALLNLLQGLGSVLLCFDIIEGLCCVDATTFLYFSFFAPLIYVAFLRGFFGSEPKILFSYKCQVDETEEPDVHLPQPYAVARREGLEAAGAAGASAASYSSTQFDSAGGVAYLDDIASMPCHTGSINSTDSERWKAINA
- probe-labelled cysteine peptide fold change (10 µM): -0.418
- probe-labelled cysteine peptide fold change (50 µM): -1.52

Target: TTC17_Q96AE7_725_CPECENSLK (UniProt Q96AE7)
- probe-labelled cysteine peptide fold change (10 µM): 0.113
- probe-labelled cysteine peptide fold change (50 µM): 0.453

Target: UBR4_Q5T4S7_2619_QLEGDCCSFITQLVNHFWK (UniProt Q5T4S7)
- probe-labelled cysteine peptide fold change (10 µM): -0.0425
- probe-labelled cysteine peptide fold change (50 µM): -0.45

Target: TRMT10C_Q7L0Y3_78_SSVQEECVSTISSSKDEDPLAATR (UniProt Q7L0Y3)
UniProt Q7L0Y3, sequence (Q7L0Y3 whole entry, looked up): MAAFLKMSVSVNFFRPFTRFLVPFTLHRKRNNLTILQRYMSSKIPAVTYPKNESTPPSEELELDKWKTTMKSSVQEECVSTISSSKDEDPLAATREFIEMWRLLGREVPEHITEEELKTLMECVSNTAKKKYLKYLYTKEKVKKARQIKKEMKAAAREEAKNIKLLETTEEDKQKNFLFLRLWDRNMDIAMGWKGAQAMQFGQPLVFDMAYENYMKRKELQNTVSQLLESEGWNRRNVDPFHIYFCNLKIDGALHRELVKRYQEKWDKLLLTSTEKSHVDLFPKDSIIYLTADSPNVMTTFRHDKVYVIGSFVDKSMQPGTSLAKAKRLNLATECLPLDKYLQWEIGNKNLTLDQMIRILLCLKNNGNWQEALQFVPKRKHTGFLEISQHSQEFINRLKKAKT
- probe-labelled cysteine peptide fold change (10 µM): -0.141
- probe-labelled cysteine peptide fold change (50 µM): -0.518

Target: USP14_P54578_257_CTESEEEEVTK (UniProt P54578)
- probe-labelled cysteine peptide fold change (10 µM): -0.254
- probe-labelled cysteine peptide fold change (50 µM): -0.167

Target: TRNT1_Q96Q11_373_YQGEHCLLK (UniProt Q96Q11)
UniProt Q96Q11, sequence (Q96Q11 whole entry): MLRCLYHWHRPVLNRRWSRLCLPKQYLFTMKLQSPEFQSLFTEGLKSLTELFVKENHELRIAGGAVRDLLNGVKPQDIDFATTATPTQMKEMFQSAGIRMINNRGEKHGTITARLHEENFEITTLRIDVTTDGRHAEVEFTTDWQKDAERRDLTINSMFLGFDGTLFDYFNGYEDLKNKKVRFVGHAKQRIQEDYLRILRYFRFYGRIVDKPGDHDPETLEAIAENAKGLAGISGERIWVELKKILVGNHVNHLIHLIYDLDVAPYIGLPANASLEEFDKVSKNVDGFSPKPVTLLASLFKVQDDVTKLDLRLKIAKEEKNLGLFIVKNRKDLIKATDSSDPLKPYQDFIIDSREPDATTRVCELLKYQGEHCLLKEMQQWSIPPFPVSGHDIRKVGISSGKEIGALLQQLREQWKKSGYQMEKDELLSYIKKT
- probe-labelled cysteine peptide fold change (10 µM): -0.39
- probe-labelled cysteine peptide fold change (50 µM): -1.54
